# A number with no mark means an inactive call. Calls of active or inactive are those of the source. Calls come from the whole dose curve; as a rule, active = well fitted inhibition curve with a large enough effect in the repeat runs (not every such curve was filed as active); inconclusive = weak or mixed curves; inactive = flat fitted curve, though single readings scatter.
# Molecular target: Thyrotropin-releasing hormone receptor (Homo sapiens) (UniProt P34981)
# Assay: qHTS assay to identify small molecule antagonists of the thyrotropin-releasing hormone receptor (TRHR) signaling pathway (AID 1346877)
# Conditions: TRHR-HEK293, TRH-induced calcium fluorescence, antagonist mode; series mostly up to 51.3 µM; activity, negative = inhibition: at the top concentration
# Description: National Center for Advancing Translational Sciences [NCATS]
# NIH Chemical Genomics Center [NCGC]
# U.S. Environmental Protection Agency [EPA]
# National Institutes of Environmental Health Sciences [NIEHS]
# National Toxicology Program [NTP]
# U.S. Food and Drug Administration [FDA]
# Thyrotropin-releasing hormone (TRH) receptor (TRHR) is a G-protein-coupled receptor which binds the tripeptide thyrotropin releasing hormone. TRHR is found in the brain and, when bound by TRH, acts (through phospholipase C) to increase intracellular inositol trisphosphate. It plays a crucial role in the anterior pituitary where it controls the synthesis and secretion of thyroid stimulating hormone and prolactin. The TRHR-Hek293 assay is a cell-based assay, and it has the potential to screen G protein-coupled receptors. A compound/drug can either activate (agonist) or suppress (antagonist) GPCRs that can be monitored by levels of intracellular calcium. In this assay, the Tox21 10K compound library was screened to identify potential TRHR antagonists.
# Tox21 Assay Protocol Summary:
# The TRHR-Hek293 cells were dispensed at 1500cells/4uL/well in 1536-well black-clear bottom plates using a Multidrop dispenser. After the assay plates were incubated at a 37 C/5% CO2 incubator for 18 hours, 4 uL of Dye-Loading Solution was added to each well. The plates were incubated at 37 C for 2 hours. For agonist mode, 23 nL of compounds dissolved in DMSO, positive controls or DMSO only was transferred to the assay plate by a pin tool. The fluorescence intensity in the plates was measured using FDSS 7000EX kinetic plate reader for 3 min at 1 sec intervals. For antagonist mode, 23 nL of compounds dissolved in DMSO, positive controls or DMSO only was transferred to the assay plate by a pin tool. After 5 min incubation at room temperature, 1 uL of TRH was added on the top of the cell/compound mixtures to achieve a final agonist concentration of 1 nM. The fluorescence intensity in the plates was measured using FDSS 7000EX kinetic plate reader for 3 min at 1 sec intervals. Each test compound was measured at 15 concentrations and in triplicates.
# % is set by controls: 0 for no effect and ±100 for the full control effect.
# Chain of Thyrotropin-releasing hormone receptor (Homo sapiens) (P34981 whole entry, looked up): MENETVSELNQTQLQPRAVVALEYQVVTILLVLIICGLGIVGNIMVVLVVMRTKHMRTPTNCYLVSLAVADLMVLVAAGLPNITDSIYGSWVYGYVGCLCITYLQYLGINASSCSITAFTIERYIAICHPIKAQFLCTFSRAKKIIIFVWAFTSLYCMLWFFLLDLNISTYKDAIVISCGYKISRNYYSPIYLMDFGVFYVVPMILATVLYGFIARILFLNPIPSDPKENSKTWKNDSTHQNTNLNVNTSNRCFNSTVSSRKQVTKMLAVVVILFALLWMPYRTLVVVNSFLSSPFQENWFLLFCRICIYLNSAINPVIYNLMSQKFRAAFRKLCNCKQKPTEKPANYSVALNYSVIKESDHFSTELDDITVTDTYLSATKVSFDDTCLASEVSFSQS
SMILES,outcome,"activity, negative = inhibition"
O=C1CCCCCCCCCCCN1,inactive,–
C/C=C(\C)C#N,–,2.55%
Nc1cc(=O)[nH]c(N)n1,–,2% [at 23.6 µM]
Cc1c(NC(C)C)c(=O)n(-c2ccccc2)n1C,–,-4.21% [at 23.6 µM]
CCO[Si](CCC1CCC2OC2C1)(OCC)OCC (stereo not given),–,4.56%
CS(=O)(=O)O,–,0.579%
N=C(N)c1ccc2cc(OC(=O)c3ccc(N=C(N)N)cc3)ccc2c1,–,-7.14% [at 23.6 µM]
CCN(CC)CCNC(=O)c1cc(S(C)(=O)=O)ccc1OC,–,-3.17% [at 23.6 µM]
CCO/C([O-])=N/c1c[n+](N2CCOCC2)no1,–,-0.378% [at 23.6 µM]
CN(C)CCCSc1ccccc1NC(=O)/C=C/c1ccccc1,–,0.323% [at 23.6 µM]
Cc1[nH]c(=O)c(C#N)cc1-c1ccc2nccn2c1,–,0.522% [at 23.6 µM]
CC(C)NCCCC1(C(N)=O)c2ccccc2-c2ccccc21,–,-1.4% [at 23.6 µM]
C[C@H](NC(CCc1ccccc1)C(=O)O)C(=O)N1CCC[C@H]1C(=O)O (stereo not given in full),–,-0.57% [at 23.6 µM]
C=C1CC[C@H]2C[C@@H]1C2(C)C,–,2.19%
O=C[C@H](O)[C@@H](O)[C@H](O)[C@H](O)CO,–,-3.67%
CC(=O)OC/C=C(\C)CC/C=C(\C)CCC=C(C)C,inactive,–
CC(C)(c1ccc(O)cc1)c1ccc(O)cc1,inactive,–
O=S(O)CO,–,-2.84%
NC(CSCC(=O)O)C(=O)O (stereo not given),–,-4.76% [at 23.6 µM]
O=C(O)CNC(=O)c1ccc([N+](=O)[O-])cc1,–,-0.39%

SMILES,outcome,"activity, negative = inhibition"
CC/C=C\CC/C=C/CO,–,-1.03%
O=C(CCCN1CCC(O)(c2cccc(C(F)(F)F)c2)CC1)c1ccc(F)cc1,–,0.552% [at 23.6 µM]
C=C(C)CS(=O)(=O)O,–,-6.39%
CN(C)CCCNCCCN(C)C,–,-1.63%
CCN1CCC[C@H]1CNC(=O)c1c(O)c(Cl)cc(Cl)c1OC,–,-1.06% [at 23.6 µM]
Cc1cnc(NS(=O)(=O)c2ccc(N)cc2)nc1,–,-1.1% [at 23.6 µM]
C[N+](C)(C)CCCCCC[N+](C)(C)C,inactive,–
CC(C)CCCC(C)N (stereo not given),–,-0.762% [at 23.6 µM]
O=C1CCCC(=O)C1,–,-7.21%
Nc1ccc(S(=O)(=O)Nc2ccnn2-c2ccccc2)cc1,–,2.52% [at 10.5 µM]
OC[C@]1(O)OC[C@@H](O)[C@H](O)[C@@H]1O,inactive,–
CC(=O)c1ccccc1O,–,0.196%
COC(=O)c1ccc(C)cc1C1=NC(C)(C(C)C)C(=O)N1 (stereo not given),–,-6.93%
COC(=O)[C@@H](N)Cc1ccc(O)c(O)c1,–,1.68% [at 23.6 µM]
C=C(C)C(=O)OCCCCCCCC(C)C,–,1.55%
CC(C)CNCC(C)C,–,1.99%
c1ccc([C@H]2CN3CCSC3=N2)cc1,–,-3.2% [at 23.6 µM]
Cn1c(N)c(N=O)c(=O)n(C)c1=O,–,-10.8%
Cc1c(O)cccc1O,–,-6.17%
CCCCOCCOCCOCc1cc2c(cc1CCC)OCO2,inactive,–

# — PubChem BioAssay (Tox21)
